TDP1 cell CPT – DT40-hTDP1 cell growth loss with CPT; chicken DT40 Tdp1-/-;hTDP1 cells + 20 nM CPT, ATP luminescence, 48 h; Potency, µM (top dose mostly 46.2 µM), usual class: inhibitors; 420,000 tested, 12% active; AID 686979; note: nearly all actives have a fitted effect of over 55% in size
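Cell growth measured by CellTiter-Glo luminescence after a minimum 48 h, 37 C compound exposure with 20 nM CPT in Tdp1-knockout DT40 cells stably expressing hTDP1, seeded 400/well; qHTS titration format.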
DT40 TDP1 no CPT – qHTS for Inhibitors of human tyrosyl-DNA phosphodiesterase 1 (TDP1): qHTS in cells in absence of CPT; DT40 Tdp1-/- hTDP1 cells, no CPT, ATP luminescence, 48 h; Potency, µM (highest dose often 46.2 µM), most hits filed as inhibitors; 420,000 tested, 15% active; note: nearly all actives have a fitted effect of over 55% in size
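Camptothecin absent (DMSO only). Human TDP1-complemented DT40 knockout cells, 400 cells/well, 37 °C for minimum 48 hr; ATP measured via CellTiter-Glo, 30 min dark incubation, luminescence.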
RORgamma inh – ROR gamma (mouse) transcription inhibition; 310,000 tested, 5.4% active; P51450; Drosophila S2 Gal4-RORgamma UAS-luciferase reporter, 20 h; Potency, µM (top dose mostly 53.6 µM), usual class: inhibitors; note: nearly all actives have a fitted effect of over 60% in size
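In this cell-based reporter format, copper sulfate (700 uM final) drives Gal4–ROR gamma fusion expression from a metallothionein promoter in Drosophila Schneider cells; compounds preincubated 1 hr, reporter read after 20 hr at ambient temperature.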
VP16 counter – counter-screen for ROR gamma inhibitors: Gal4-VP16 reporter | 310,000 tested, 3.5% active | Drosophila S2 Gal4-VP16 UAS-luciferase, luminescence, 20 h | Potency, µM (series often up to 53.6 µM), most hits filed as inhibitors | AID 2546;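 note: Gal4-VP16 expression switched on by copper sulfate through the metallothionein promoter; nearly all actives have a fitted effect of over 50% in size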
TDP1 inh – blocks human tyrosyl-DNA phosphodiesterase 1. AID 485290. recombinant TDP1, AlphaScreen DNA substrate cleavage. Potency, µM (top dose mostly 130 µM), hits mostly inhibitors. 350,000 tested, 0.28% active. Q9NUW8; note: nearly all actives have a fitted effect of over 40% in size
Target sequence (Q9NUW8 whole entry, looked up): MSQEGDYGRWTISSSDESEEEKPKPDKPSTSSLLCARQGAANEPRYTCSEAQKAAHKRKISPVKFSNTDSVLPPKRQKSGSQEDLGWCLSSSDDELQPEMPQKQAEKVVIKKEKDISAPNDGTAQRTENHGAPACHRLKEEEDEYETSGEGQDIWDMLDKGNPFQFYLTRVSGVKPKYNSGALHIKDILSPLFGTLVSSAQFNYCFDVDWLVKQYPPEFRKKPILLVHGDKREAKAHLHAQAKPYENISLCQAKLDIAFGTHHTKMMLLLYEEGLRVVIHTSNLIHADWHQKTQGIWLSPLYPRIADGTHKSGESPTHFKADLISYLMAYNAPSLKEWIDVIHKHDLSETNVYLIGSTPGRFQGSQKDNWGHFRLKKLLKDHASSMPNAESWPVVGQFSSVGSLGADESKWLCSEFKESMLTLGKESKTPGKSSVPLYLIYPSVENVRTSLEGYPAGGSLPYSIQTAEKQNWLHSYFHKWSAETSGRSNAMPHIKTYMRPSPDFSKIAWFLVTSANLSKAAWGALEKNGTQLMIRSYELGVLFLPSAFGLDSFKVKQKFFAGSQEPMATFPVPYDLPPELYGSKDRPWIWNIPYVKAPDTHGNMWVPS
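Here, a 5' biotin and 3' phosphotyrosine-FITC DNA oligonucleotide reports Tdp1 activity: intact substrate bridges AlphaScreen beads, while cleavage leaves a 3' phosphate and drops signal. All incubations at room temperature.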
Numbers stand for hits; . = inactive; ? = inconclusive; / = no result given; ! = not confirmed by another sample; [ ] = remark or other dose. Shown are actives, neighbours in structure and some others; about 19% of the full set was active somewhere. Calls come from the whole dose curve; as a rule, active = well fitted curve in the direction sought with a large enough effect; inconclusive = small, poorly fitted or top-dose-only effect, or another doubt; inactive = no such curve, though single readings can be large; an effect the other way counts as inactive or inconclusive.

SMILES | TDP1 cell CPT | DT40 TDP1 no CPT | RORgamma inh | VP16 counter | TDP1 inh
COc1cc(/C=C2\C(=O)NC(=O)N(CCc3ccc(F)cc3)C2=O)ccc1O | . | . | . | . | .
Cc1ccc2c(c1)C1CN(C)CCC1N2C(=O)Nc1ccc(Cl)cc1 (centres undefined) | ? | 26µM | . | . | .
COP(=S)(OC)Oc1ccc([N+](=O)[O-])cc1 | 5.8µM | 2.9µM | 11µM! | 10µM! | .
CCCCSc1nc2c(cnn2-c2ccccc2)c(=O)n1N | . | ? | . | . | .
CC(=O)O/C(=C1\CC2C3CC=C4CC(OC(C)=O)CCC4(C)C3CCC2(C)C1=O)C(F)(F)F (centres undefined) | 4.6µM | 3.7µM | / | / | /
COC1=CC(=O)O[C@@H](/C=C/c2ccc3c(c2)OCO3)C1 | / | / | ? | . | .
CCC(CC)N1CCN(C(=O)Cc2ccccc2)CC1 | . | . | . | . | .
Cn1cccc1/C=C1\C(=O)NC(=O)N(Cc2ccccc2)C1=O | 5.8µM | 2.1µM | . | . | .
COC(=O)C1=C(c2cccc(C#N)c2)C[C@@H]2CC[C@H]1N2C(=O)NCc1cc(C)oc1C(F)(F)F | ? | ? | / | / | .
O=C1N[C@H](Cc2ccccc2)C(=O)N2[C@@H]3[C@H](C[C@@H]12)c1ccccc1N3OOSc1ccccc1 | 16µM | 18µM | / | / | /
C=C[C@@H]1C[C@@]1(C)[C@@H](NP(=O)(c1ccccc1)c1ccccc1)c1ccccc1 | ? | 15µM | . | ? | .
COC(=O)C1=C(c2ccc3ccccc3c2)C[C@@H]2CC[C@H]1N2C(=O)NC(C)C | ? | 18.4µM | / | / | .
CCOC(=O)c1ccc2c(c1)N(C)C(=O)c1ccccc1S2 | ? | ? | . | . | /
Cc1ccc(Sc2ccc(C=C3C(=O)N(C)C(=O)N(C)C3=O)o2)cc1 | 18.4µM | 18.4µM | . | . | .
O=C(c1n[nH]c(=O)c2ccccc12)N1CCC2(CC1)OCCO2 | . | . | . | . | .
O=c1[nH]c(=S)n(C2CC2)c(O)c1/C=N/Nc1cccc2ccccc12 | 16µM | ? | . | ? | .
O=C(O)Cn1cc(C(=O)c2ccccc2)c2ccccc21 | . | . | . | . | .
O=[N+]([O-])O[C@H]1CO[C@H]2[C@@H]1OC[C@H]2O[N+](=O)[O-] | . | . | / | / | /
O=c1c2ccccc2nc(-c2ccco2)n1-c1nccs1 | ? | ? | . | . | .
CCN(CC)CCCN=Cc1c(O)n(CCc2ccc(F)cc2)c(=O)[nH]c1=O | . | . | .[10 µM] | . | .
Oc1ccccc1/C=N/[n+]1ccccc1 | 21µM | 18µM | . | . | .
N[C@H](C(=O)O)[C@@H]1CC(Cl)=NO1 | 1.7µM | 2.1µM | / | / | /
CCN1C[C@@]2(COC)CC[C@H](O)[C@@]34[C@@H]2C[C@@H]([C@@H]13)[C@]1(O)C[C@@H](OC)C2C[C@H]4[C@H]1[C@H]2OC(C)=O | / | / | . | . | .[21 µM]
COC(=O)C1=C(c2ccc(F)cc2F)C[C@@H]2CC[C@H]1N2C(=O)NCc1ccc(F)cc1 | ? | ? | / | / | .
CCOC(=O)C(SP(=S)(OC)OC)c1ccccc1 (centres undefined) | / | / | 13µM | ? | .
CC1CCCC(NC(=O)COC(=O)Cc2ccccc2)C1C (centres undefined) | . | . | . | . | .
COc1cc(C2c3cc4c(cc3CC3COC(=O)C32)OCO4)cc(OC)c1O (centres undefined) | 0.052µM | 0.29µM | / | / | /
CCCCCn1c(=O)c(C(=O)NCc2ccncc2)c(O)c2ccccc21 | ? | ? | 3.5µM | 4.5µM | .
CN1C[C@H](C(=O)N[C@]2(C)O[C@@]3(O)C4CCCN4C(=O)[C@H](Cc4ccccc4)N3C2=O)C[C@@H]2c3cccc4[nH]cc(c34)C[C@H]21 (some centres undefined) | ? | ? | . | . | .

Bioassay records as filed in PubChem BioAssay.
